Results as given in PubChem BioAssay AID740 (SRMLSC, 2007).
Among all 96,000 compounds or so, about 65 (0.07%) were called active. Rule as the data show it: active = inhibition above about 25%; inactive = the rest. For the sample, actives were picked, then their nearest neighbours and some compounds at random.

Experiment: unspecified inhibition readout at 50 µM (AID 740)
Conditions: unspecified screen; stronger effect = higher value

Compound | inhibition
COc1cc(OC)c(C2=NOC(C(=O)Nc3cc(C)nn3-c3ccccc3)C2)cc1Cl (configuration not stated) | 0.65% (inactive)
Cc1ccc(-c2csc3ncn(/N=C/N(C)C)c(=O)c23)o1 | 0.16% (inactive)
Clc1ccc(Nc2ncnc3c2cnn3-c2ccccc2)cc1 | inactive
CC(=O)Nc1ccc(Nc2ncnc3c2cnn3-c2cccc(C)c2)cc1 | 0.1% (inactive)
Cc1cc(Oc2ccc(C#N)cc2)nc(N2CCOCC2)n1 | inactive
CC(c1ccco1)N(C(=O)COc1ccc(Cl)cc1Cl)c1ccccn1 (configuration not stated) | 39.3% (active)
CCCCN(CC)CCNc1c(N2CCN(C(=O)OCC)CC2)c(=O)c1=O | inactive
Cc1c(NS(=O)(=O)c2ccc3c(c2)OCCO3)cccc1-c1nc2cccnc2s1 | inactive
Cc1sc2nc3c4ccccc4c(NCc4ccco4)nn3c(=O)c2c1C | 26.7% (active)
Cc1c(C(=O)Nc2ccncc2)oc2ccccc12 | inactive
C(=C\c1ccccc1)/CSc1nnc(-c2cccnc2)o1 | 0.18% (inactive)
Cc1cc(C)cc(C(=O)N(c2ccccn2)C(C)c2ccco2)c1 (configuration not stated) | 0.71% (inactive)
CCOC(=O)CN(C(=O)Cn1nnc2ccccc21)C(C(=O)NCCOC)c1ccccc1 (configuration not stated) | inactive
C=CCNC(=S)Nc1cccc2ccccc12 | 0.02% (inactive)
COCCCNC(=O)CCn1c(=O)c2ccccc2n(CC(=O)Nc2c(C)cccc2C)c1=O | 1.13% (inactive)
O=C1NCCCc2c1oc1ccc(O)cc21 | 38.5% (active)
CN1c2ccccc2C(O)=C(C(=S)Nc2ccccc2)S1(=O)=O | inactive
COC(=O)CC(NC(=O)c1ccco1)c1ccc(C(C)C)cc1 (configuration not stated) | inactive
O=C(O)c1ccc(CN2C(=O)CSC2=S)cc1 | inactive
CCC(Oc1ccccc1)C(=O)Nc1ccc(-c2nnc(-c3ccco3)o2)cc1 (configuration not stated) | 28.2% (active)
Cc1ccc(NC(=S)C2=C(O)c3ccccc3N(C)S2(=O)=O)cc1 | 9.88% (inactive)
Cc1ccccc1NC(=O)c1ccc(NC(=O)c2ccco2)cc1 | inactive
